From PubChem BioAssay
In the library only some 19% were active in any assay of this set; here they are far more common.
Giardia killer: Giardia lamblia killing | Giardia lamblia trophozoite viability | activity change, % at 7.66 µM, hits read low | actives 0.15% (n = 340,000); in the data active = activity change below about -80%; inconclusive = between about -30% and that limit;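 note: parasites exposed to compound for two days anaerobically before the ATP read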
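Each well holds 100 Giardia trophozoites and compound. After two days (48 hrs) at 37 deg C in anaerobic conditions, ATP is quantified by luminescence.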
ELG1 DNA repair: blocks ELG1-dependent DNA repair in HEK293T cells | HEK293T ELG1-luciferase reporter, luminescence, 16 h; DNA damage induced by 5-fluorouridine | Potency, µM (doses to about 46.1 µM), for the others: at the highest dose activity change, negative = inhibition, most hits filed as inhibitors | actives 2.3% (n = 330,000) | AID 504467; note: potency is the fitted concentration of half-maximal effect; nearly all actives have a fitted effect of over 55% in size
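Step one: seed 2,000 cells per well. Step two: pin-transfer compound or DMSO alongside 5-fluorouridine. Step three: incubate 16 hr, 37 °C, 5% CO2. Step four: add ONE-Glo, wait 30 min, read luminescence.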
IL-1B inflam inh: inflammasome signaling inhibition, IL-1 beta readout; activity change, % at 57.5 µM; actives 4.7% (n = 360,000); THP-1 LPS/ATP IL-1B secretion, AlphaLISA, 16 h; hits give low values; in the data active = activity change below about -50%; inconclusive = mostly about -30% to -49%
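THP-1 cells pretreated 1 hr with compounds (up to 57.5 uM final), then stimulated with LPS (250 ng/mL final) plus ATP (1.25 mM final); secreted IL-1B measured by AlphaLISA after 16 hr, decreased signal indicating inhibition.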
TDP1 cell CPT: DT40-hTDP1 cell growth loss with CPT. chicken DT40 Tdp1-/-;hTDP1 cells + 20 nM CPT, ATP luminescence, 48 h. Potency, µM (series often up to 46.2 µM), without a hit: at the top dose activity change, negative = growth inhibition, most hits filed as inhibitors. actives 12% (n = 420,000); note: potency is the fitted concentration of half-maximal effect; nearly all actives have a fitted effect of over 55% in size
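Chicken DT40 Tdp1-/- cells complemented with human TDP1, 400 cells/well, exposed to compounds plus 20 nM camptothecin for at least 48 h at 37 C; viability read as ATP content by CellTiter-Glo luminescence.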
DT40 TDP1 no CPT: qHTS for Inhibitors of human tyrosyl-DNA phosphodiesterase 1 (TDP1): qHTS in cells in absence of CPT; DT40 Tdp1-/- hTDP1 cells, no CPT, ATP luminescence, 48 h; actives 15% (n = 420,000); Potency, µM (doses to about 46.2 µM), for inactives: top-dose activity change, negative = growth inhibition, actives largely listed as inhibitors; note: potency is the fitted concentration of half-maximal effect; nearly all actives have a fitted effect of over 55% in size
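Cells were dispensed at 400 per well, compounds added by pin tool, plates incubated ≥48 hr at 37 °C, then CellTiter-Glo added for 30 min at room temperature before luminescence reading. Line: DT40 Tdp1-/- complemented with hTDP1; camptothecin omitted.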
TDP1 block: blocks human tyrosyl-DNA phosphodiesterase 1; recombinant TDP1, AlphaScreen DNA substrate cleavage; Potency, µM (series often up to 130 µM), for the others: top-dose activity change, negative = inhibition, most hits filed as inhibitors; actives 0.28% (n = 350,000); AID 485290; note: potency is the fitted concentration of half-maximal effect; nearly all actives have a fitted effect of over 40% in size
Target sequence (Q9NUW8 whole entry, looked up): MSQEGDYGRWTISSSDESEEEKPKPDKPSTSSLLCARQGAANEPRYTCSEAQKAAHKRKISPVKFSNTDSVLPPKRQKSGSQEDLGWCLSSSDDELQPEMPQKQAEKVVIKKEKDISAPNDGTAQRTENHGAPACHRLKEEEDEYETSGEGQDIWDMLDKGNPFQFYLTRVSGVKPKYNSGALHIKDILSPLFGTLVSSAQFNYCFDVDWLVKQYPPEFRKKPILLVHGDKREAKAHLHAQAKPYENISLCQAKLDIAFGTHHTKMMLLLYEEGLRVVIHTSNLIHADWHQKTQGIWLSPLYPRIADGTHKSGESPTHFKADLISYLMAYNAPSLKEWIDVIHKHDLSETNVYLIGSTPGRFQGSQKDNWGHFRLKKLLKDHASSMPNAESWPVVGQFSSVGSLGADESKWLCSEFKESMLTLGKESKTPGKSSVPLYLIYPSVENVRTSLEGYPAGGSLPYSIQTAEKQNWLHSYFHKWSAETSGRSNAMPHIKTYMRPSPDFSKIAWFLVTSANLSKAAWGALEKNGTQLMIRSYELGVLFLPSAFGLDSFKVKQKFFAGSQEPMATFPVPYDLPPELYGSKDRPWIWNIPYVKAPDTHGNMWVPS
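AlphaScreen read-out: signal falls as enzyme removes the 3' tyrosine-FITC from a 5'-biotinylated DNA oligo (15 nM, 5 min, RT). Enzyme was E. coli-made recombinant Tdp1 at 1 nM, exposed to compound for 15 min beforehand; beads 10 ug/ml, 10 min.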
Starred values were filed as active, the others as inactive; i = inactive; ? = inconclusive; . = no result given; [ ] = dose if it differs, or a comment. Unless noted, calls come from the whole dose curve; as a rule, active = well fitted curve in the direction sought with a large enough effect; inconclusive = small, poorly fitted or top-dose-only effect, or another doubt; inactive = no such curve, though single readings can be large; an effect the other way counts as inactive or inconclusive. % is set by controls: 0 for no effect and ±100 for the full control effect.

SMILES	Giardia killer	ELG1 DNA repair	IL-1B inflam inh	TDP1 cell CPT	DT40 TDP1 no CPT	TDP1 block
CC(OC(=O)CCCN=C1NS(=O)(=O)c2ccccc21)C(=O)Nc1ccc(F)cc1Cl (configuration not stated)	0	15%	5	-4%	-6%	.
Cc1onc(-c2c(F)cccc2Cl)c1C(=O)OCC(=O)c1c(N)n(C)c(=O)n(C)c1=O	-15	?	11	?	?	4%
COc1ccc2oc(=O)cc(CN3CCN(c4ccc(F)cc4)CC3)c2c1	.	.	.	?	23µM*	5%
CCOC(=O)CN(Cc1ccccc1)C(C(=O)NC1CCCCC1)c1ccccc1 (configuration not stated)	.	.	.	21µM*	15µM*	0%
O=C(Nc1ccc2oc(-c3ccccc3)nc2c1)c1ccncc1	2	?	-6	16µM*	12µM*	-2%
CCN1CCN(C(=O)c2ccc3c(c2)N(Cc2ccccc2F)C(=O)c2ccccc2S3(=O)=O)CC1	-1	-10%	8	-2%	?	0%
CC(C)(C)c1cc(OC(=O)c2ccccc2F)ccc1O	4	-7%	-69*	?	?	-3%
O=C(Nc1ccc(F)cc1)c1ccc(Cn2nc(N3CCN(c4ccccc4)CC3)ccc2=O)o1	.	.	.	?	?	8%
CCC(=O)[C@]12O[C@@]3(C4C(=O)OCCC41)N(Cc1ccccc1)C(C)=C(C(=O)OC)C(c1ccccc1)N3C2=O (some centres not stated)	.	.	.	.	.	7%[21 µM]
Cc1cc(C)c2nc(N3CCCC(C(=O)NCc4cccc(Cl)c4)C3)sc2c1 (configuration not stated)	.	.	.	?	?	-2%
c1ccc(-c2nc3cc4ccccc4cc3[nH]2)nc1	?	?	-95*	?	?	7%
COc1ccc(-c2ccc(N3C(c4cc(OC)cc(OC)c4)=Cc4ccc(OC)cc4C3CC(C)=O)cc2)cc1 (configuration not stated)	.	.	15	5.2µM*	6.5µM*	.
CCOC(=O)C1=CCN(S(=O)(=O)c2ccc(C)cc2)[C@H]1c1ccccc1Cl	.	.	2	?	?	.
COc1cc(CNCCCN2CCOCC2)cc(Br)c1OCc1ccc(Cl)cc1	-14	?	0	3.7µM*	3.7µM*	-10%
CCN(CC1CCCO1)C(=O)c1cc(COc2ccccc2SC)on1 (configuration not stated)	-10	21%	i	16µM*	21µM*	1%
CC(=O)c1cccc(NC(=O)C(C)OC(=O)c2ccc(Br)o2)c1 (configuration not stated)	-9	8%	17	?	-22%	0%
CC(C)Cn1c(N)c(C(=O)CSc2ccc3c(c2)OCCO3)c(=O)n(C)c1=O	0	7.3µM*	-8	4.1µM*	3.7µM*	4%
CCC(=O)Nc1nnc(SCC(=O)Nc2ccc3c(c2)OCCO3)s1	3	-21%	i	15µM*	?	7%
Cc1cc(C(=O)COC(=O)CC2Sc3ccccc3NC2=O)c(C)n1-c1ccc2c(c1)OCO2 (configuration not stated)	-11	14%	26	?	?	0%
COC(=O)c1ccccc1NC(=O)c1cc2cc(C)ccc2n1C	.	.	.	6.5µM*	5.8µM*	4%
COc1cc(Cl)c(CN2CCCC(CO)(Cc3ccccc3)C2)cc1OC (configuration not stated)	-3	-22%	-25	?	?	.
S=C(NCCc1ccccc1)Nc1ncccn1	16	.	-6	1%	-17%	.
COC(=O)/C(C#N)=C\c1c(OC)[nH]c2ccccc12	7	?	6	?	9.2µM*	-1%
COc1cccc(OC)c1C(=O)Nc1cccc(C(C)=O)c1	15	?	-22	7%	-2%	3%
CCOC(=O)C1=C(CN(CC)Cc2ccccc2)NC(=O)NC1c1ccc(OC)cc1 (configuration not stated)	.	.	.	?	-9%	10%
SMILES	Giardia killer	ELG1 DNA repair	IL-1B inflam inh	TDP1 cell CPT	DT40 TDP1 no CPT	TDP1 block
Cc1occc1C(=O)N/N=C/C1=C(N2CCOCC2)C(=C/c2ccc(Cl)cc2Cl)/CC1	-9	.	-7	5.8µM*	7.3µM*	.
CCOC(=O)c1c(C)n(C)c2ccc(OCC(O)CNCCc3ccccc3)cc12 (configuration not stated)	-3	?	-60*	?	?	.
C=CCC[C@H](Cc1ccc(F)cc1)C(=O)OC[C@@H](Cc1c[nH]c2ccccc12)NC(=O)[C@@H](CC=C)CC(=O)N[C@@H](CO)Cc1ccccc1	25	2%	-30	?	23µM*	1%
Cc1ccc(-n2c3c(c(=O)[nH]c2=O)C(NC(=O)C(C)(C)C)(C(F)(F)F)C(=O)N3)cc1 (configuration not stated)	.	.	.	6%	2%	1%
COc1ccc(N2CCCC2)c(NC(=O)c2ccc(Br)o2)c1	-10	-26%	31	?	?	20%
COc1ccccc1CNc1nc(NCc2cccc(OC)c2OC)c2sccc2n1	.	.	-90*	4.6µM*	7.3µM*	.
N#Cc1ccc(-c2ccccc2)nc1SCCN1CCOCC1	-12	?	-75*	-30%	?	4%
O=C(NCC1Cc2cc(F)cc(-c3cnccn3)c2O1)c1cccc(-c2ccccc2F)c1 (configuration not stated)	.	.	.	12µM*	23µM*	.
Cc1[nH]c2ccccc2c1/C=N/NC(=S)NCc1ccccc1	-26	-7%	15	?	?	6%
CC(=O)Nc1nc2n(n1)C(c1ccc(F)cc1)C=C(c1ccc(Cl)cc1)N2 (configuration not stated)	.	.	.	?	?	11%
O=C1C[C@H](c2ccc3ccccc3c2)N1S(=O)(=O)c1ccccc1[N+](=O)[O-]	-2	.	.	.	.	8%
CC(C)(C)NS(=O)(=O)c1ccc(CCC(=O)N2CCCC2)cc1	27	-11%	4	-18%	-8%	3%
Cc1ccc(-c2cc3ccccc3nc2N2CCOCC2)cc1	11	-29%	67	-27%	?	-12%
COc1ccc(CNC(=O)C2Cc3c(-c4cccc(C(C)=O)c4)ccnc3O2)cc1OC (configuration not stated)	.	.	51	?	?	.
COc1ccc(CN2CCCC(CO)(Cc3ccc(F)cc3F)C2)cc1 (configuration not stated)	13	-15%	-84*	?	?	0%
O=C(CCCN=C1NS(=O)(=O)c2ccccc21)Nc1ccc(Cl)cc1	22	-10%	25	3%	-1%	1%
